Assay results as given in PubChem BioAssay (NCI).
This is part of a sample that, as a whole, favours compounds with a hit. Of some 83,000 tested, about 20% had one in any assay.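 Method: cells in 96-well plates; compound added at one concentration; 48 h incubation; percent growth measured; values under 10 scored active.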 Calls of active or inactive are those of the source.

Test system: T-47D breast
Test: NCI-60 one-dose screen, 48 h (100 = growth as untreated, 0 = no growth, -100 = all killed)
Conditions: 10 µM unless noted

Q: Which growth does the source give for `Cc1cc(S(=O)(=O)/N=C(\N)n2nc(C)c(C)c2C)c(SCc2ccccc2)cc1Cl` here?
A: 53% (inactive)

Q: Which growth does the source give for `CS(=O)(=O)Nc1cncc(-c2ccc3ncnc(Nc4cncc(Cl)c4)c3c2)c1` here?
A: 2.52% (active)

Q: With `CC(C)(Sc1cc(C(C)(C)C)c(OC(=O)CCCC(=O)O)c(C(C)(C)C)c1)Sc1cc(C(C)(C)C)c(OC(=O)CCCC(=O)O)c(C(C)(C)C)c1` as the molecule, how does the growth read?
A: 49.5% (inactive)

Q: Which growth does the source give for `COc1cc2c(c(OC)c1OC)CCC(c1cccc(NC(=O)c3ccc(Br)cc3)c1)O2` (stereo not given) here?
A: 40.4% (inactive)

Q: Which growth does the source give for `COc1ccc(CNc2c3ccccc3nc3ccccc23)cc1` here?
A: 44.9% (inactive)

Q: With `N#CSc1c[nH]c2cccc(/C=C/C(=O)/C=C(/C=C/c3cccc4[nH]cc(SC#N)c34)OB(F)F)c12` as the molecule, how does the growth read?
A: 9.55% (active)

Q: Which growth does the source give for `CC1=NC2=Nn3c(c4cnn(-c5ccccc5)c4n/c3=N\N)NN2C(c2ccccc2)=C1` here?
A: 94.1% (inactive)

Q: For `COc1ccc(\C=N/N=C(N)/C(N)=N\N=C/c2ccc(OC)cc2)cc1`, which growth is on record?
A: 90.3% (inactive)

Q: Which growth does the source give for `NC(=O)c1cccc(-n2ccc3cc(NC(=O)c4ccc(N5CCOCC5)c(C(F)(F)F)c4)ccc32)n1` here?
A: 3.32% (active)

Q: With `COc1ccc(-c2nc3cc(C(=O)NCc4ccccc4)ccc3n2C2CCCCC2)cc1` as the molecule, how does the growth read?
A: 68.2% (inactive)

Q: How did the growth turn out when `CN(C)CC(C)(C)C(=O)/C=C/c1ccccc1` was run?
A: -30.8% [25 µM] (active)

Q: Which growth does the source give for `C=CCn1c(SCC(=O)Nc2ccc(C(=O)/C=C/c3ccc(Cl)cc3)cc2)nnc1-c1ccc(Br)cc1` here?
A: 88.9% (inactive)

Q: How did the growth turn out when `Cc1cn(-c2cc(NC(=O)c3cccc(C#Cc4cccc5[nH]nc(N)c45)c3)cc(C(F)(F)F)c2)cn1` was run?
A: 39.2% (inactive)

Q: `Oc1c(I)cc(I)cc1CNCCN(Cc1ccccn1)Cc1ccccn1` was tested. Which growth did it give?
A: -36% (active)

Q: With `C=CC[Se]C(=O)Cc1c(C)n(C(=O)c2ccc(Cl)cc2)c2ccc(OC)cc12` as the molecule, how does the growth read?
A: -24.3% (active)

Q: With `CCC(=C(c1ccc(OCCN2CCCCC2)cc1)c1ccc(OCCN2CCCCC2)cc1)c1ccc(Cl)cc1` as the molecule, how does the growth read?
A: -68.3% (active)

Q: How did the growth turn out when `Cc1ccc(/C=C2\COc3ccc(O)cc3C2=O)cc1` was run?
A: 88.9% (inactive)

Q: For `COc1cc2nc3cc([N+](=O)[O-])ccc3c(NCCNCC(C)O)c2cc1OC` (stereo not given), which growth is on record?
A: -7.36% (active)

Q: With `O=C(NNC(=O)c1ccc(NC(=O)c2ccccn2)cc1)Nc1ccc([N+](=O)[O-])cc1` as the molecule, how does the growth read?
A: 99.2% (inactive)

Q: How did the growth turn out when `O=C(Nc1ccc(Oc2cccc(F)c2)c(Cl)c1)c1cccnc1` was run?
A: 33.5% (inactive)

Q: How did the growth turn out when `CCCc1c(OC(=O)c2ccccc2)nc2[nH]c(=O)sc2c1C` was run?
A: 89.7% (inactive)

Q: `CCCCCN1C(=O)/C(=c2\sc3n(c2=O)C2C(NN=3)N(CC)C(=O)N2CC)c2ccccc21` (stereo not given) was tested. Which growth did it give?
A: 23.3% (inactive)

Q: For `CCOC(=O)c1cc(C)n(-c2ccc(C(=O)O)cc2)c1C`, which growth is on record?
A: 102% (inactive)

Q: With `O=C1NC(=O)C(Cc2ccc(OCc3ccc(-c4ccc(Cl)cc4Cl)cc3)cc2)S1` (stereo not given) as the molecule, how does the growth read?
A: 16.1% (inactive)

Q: How did the growth turn out when `CC/C=C\C[C@H](O)C/C=C1/C(=O)C=C[C@@H]1C/C=C\CCCC(=O)N(C)C` was run?
A: 10.7% (inactive)

Q: Which growth does the source give for `NC(=O)CSc1oc(-c2ccccc2)nc1S(=O)(=O)c1ccc(Br)cc1` here?
A: 57.8% (inactive)

Q: With `COc1cc(-c2nccc3[nH]c(-c4ccc5cc[nH]c5c4)nc23)cc(OC)c1OC` as the molecule, how does the growth read?
A: 30.5% (inactive)

Q: How did the growth turn out when `Cc1nc2sc(C(=O)Nc3cccc(Br)c3)c(N)c2cc1C(O)c1ccccc1` (stereo not given) was run?
A: 43.2% (inactive)

Q: For `CC(C)c1ccc(Cc2cnc(NC(=O)c3cc(Br)cs3)s2)cc1`, which growth is on record?
A: 30.3% (inactive)

Q: For `Cc1ccc(-c2nc([P+](c3ccccc3)(c3ccccc3)c3ccccc3)c(S(=O)(=O)c3ccc(C)cc3)o2)cc1`, which growth is on record?
A: 18.6% (inactive)

Q: For `COC(CC(F)F)c1cn(S(=O)(=O)c2ccc(C)cc2)c2ccccc12` (stereo not given), which growth is on record?
A: 30.8% (inactive)

Q: With `Cc1ccc(C[P+](c2ccccc2)(c2ccccc2)c2ccccc2)cc1` as the molecule, how does the growth read?
A: 1.57% (active)

Q: Which growth does the source give for `Cn1cc(-c2nonc2-c2cn(C)c3ccccc23)c2ccccc21` here?
A: 33.4% (inactive)

Q: How did the growth turn out when `CC1=C2[C@@H](CC1)[C@]1(C)O[C@@](C(C)C)(C[C@H]1OC(=O)[C@H](C)O)[C@H]2OC(=O)/C=C/c1ccccc1` was run?
A: 57.6% (inactive)

Q: For `Cc1c(-c2ccc(O)cc2)n(Cc2ccc(OCCN3CCCCCC3)cc2)c2ccc(O)cc12`, which growth is on record?
A: 58.4% (inactive)

Q: How did the growth turn out when `CCOC(=O)C(=O)C(C(=O)OCC)c1ccccc1` (stereo not given) was run?
A: 100% (inactive)

Q: For `CS(=O)(=O)c1ccc(-c2cnn3ccc(-c4cccc(S(=O)(=O)C5CC5)c4)nc23)cc1`, which growth is on record?
A: -6.07% (active)

Q: How did the growth turn out when `O=S(=O)(NCCNc1nccc(-c2c(-c3ccc(F)c(O)c3)nc3occn23)n1)c1ccc(Cl)cc1` was run?
A: 92.3% (inactive)

Q: Which growth does the source give for `Nc1n[nH]c2cccc(C#Cc3cccc(NC(=O)c4cc(F)cc(C(F)(F)F)c4)c3)c12` here?
A: 67.3% (inactive)

Q: How did the growth turn out when `N#Cc1nc(-c2ccc(F)cc2)oc1S(=O)(=O)N1CCOCC1` was run?
A: -6.45% (active)
